Data published in PubChem BioAssay (NCI).
About 79,000 compounds went through this panel and 15% of them were active in at least one assay; those are over-represented in the sample as a whole. Active and inactive are the calls of the source. No stated cut-off is given here; in the data, active means growth inhibition above about 70%; inactive means the rest.

Tests used:
[1] = NCI Yeast Anticancer Drug Screen. Data for the rad52 strain (AID 147);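 further: 0% = growth of vehicle-treated control cultures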; settings: S. cerevisiae rad52 mutant growth inhibition, stronger effect = higher value
Method in brief: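 Yeast strain carrying a DNA damage repair alteration was exposed to test compounds. Growth inhibition was measured relative to vehicle-treated controls.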

[2] = NCI Yeast Anticancer Drug Screen. Data for the wt1 strain (AID 149);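 further: 0% = growth of vehicle-treated wt1 cultures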; settings: S. cerevisiae wt1 strain (SPY 50644) growth inhibition, stronger effect = higher value
Method in brief: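 Using yeast strain wt1, compound-induced growth inhibition was determined against vehicle-treated cultures.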

[3] = NCI Yeast Anticancer Drug Screen. Data for the rad50EPP+ strain (AID 151);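 further: 0% = growth of vehicle-treated control cultures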; settings: S. cerevisiae rad50 mutant strain, stronger effect = higher value
Method in brief: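 Yeast strain carrying rad50 alteration (rad50EPP+) exposed to compounds; growth inhibition measured relative to vehicle-treated controls.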

[4] = NCI Yeast Anticancer Drug Screen. Data for the mgt1 strain (AID 153); settings: S. cerevisiae mgt1 mutant growth inhibition, stronger effect = higher value
Method in brief: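 Yeast mgt1 strain (DNA repair/cell-cycle alteration panel) exposed to compounds; growth inhibition measured relative to vehicle-treated controls.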

[5] = NCI Yeast Anticancer Drug Screen. Data for the rad50 strain (AID 155);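 further: 0% = growth of vehicle-only cultures of the same strain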; settings: S. cerevisiae rad50 strain growth inhibition, stronger effect = higher value
Method in brief: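 Relative growth inhibition (compound vs vehicle) was measured in yeast with a defined repair-gene alteration.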

[6] = NCI Yeast Anticancer Drug Screen. Data for the mec2-1 strain (AID 157); settings: S. cerevisiae mec2-1 strain, stronger effect = higher value
Method in brief: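 mec2-1 yeast strain, carrying an alteration in DNA damage repair or cell cycle control, was exposed to compounds; growth inhibition was measured relative to vehicle-treated controls.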

[7] = NCI Yeast Anticancer Drug Screen. Data for the rad14 strain (AID 159);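 further: 0% = growth of vehicle-treated control cultures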; settings: S. cerevisiae rad14 strain growth inhibition, stronger effect = higher value
Method in brief: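 Screen for anticancer potential: a yeast strain altered in DNA damage repair is grown with compound, and reduced growth is quantified against vehicle controls.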

[8] = NCI Yeast Anticancer Drug Screen. Data for the sgs1 mgt1 strain (AID 161);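 further: 0% = growth of cultures given vehicle only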; settings: S. cerevisiae sgs1 mgt1 strain, stronger effect = higher value
Method in brief: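 This yeast growth screen uses a strain with defined DNA-repair lesions; compound-treated growth is compared with vehicle-treated growth.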

[9] = NCI Yeast Anticancer Drug Screen. Data for the CLN2oe strain (AID 163);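 further: 0% = growth of vehicle-only control cultures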; settings: S. cerevisiae CLN2oe strain, stronger effect = higher value
Method in brief: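 Yeast cells carrying a defined cell-cycle control alteration were exposed to test compounds. Growth inhibition was scored against vehicle-treated control cultures.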

[10] = NCI Yeast Anticancer Drug Screen. Data for the cln2 rad14 strain (AID 165);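 further: 0% = growth equal to vehicle treated cultures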; settings: S. cerevisiae cln2 rad14 strain, stronger effect = higher value
Method in brief: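 Yeast carrying cln2 and rad14 alterations (cell cycle control and DNA damage repair) were exposed to compounds. Growth inhibition was measured against vehicle-treated controls.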

[11] = NCI Yeast Anticancer Drug Screen. Data for the bub3 strain (AID 167); settings: S. cerevisiae bub3 mutant strain, stronger effect = higher value
Method in brief: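 Screening used yeast with an engineered genetic alteration affecting cell cycle control. Compound-exposed cultures were compared with vehicle cultures, and reduced growth was taken as inhibition.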

[12] = NCI Yeast Anticancer Drug Screen. Data for the wt2 strain (AID 169);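 further: 0% = growth of vehicle-treated yeast cultures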; settings: S. cerevisiae wt2 strain growth inhibition, stronger effect = higher value
Method in brief: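 Yeast cells were exposed to test compounds, and growth inhibition was measured relative to vehicle-treated controls.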

[13] = NCI Yeast Anticancer Drug Screen. Data for the mlh1 strain (AID 171);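 further: 0% = growth of vehicle-treated control cultures of the same strain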; settings: S. cerevisiae mlh1 strain growth inhibition, stronger effect = higher value
Method in brief: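 Yeast carrying a defined genetic alteration in DNA damage repair or cell cycle control were exposed to test compounds. Growth inhibition was measured relative to vehicle-treated controls.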

[14] = NCI Yeast Anticancer Drug Screen. Data for the sgs1 strain (AID 173);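 further: 0% = growth of vehicle-only control cultures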; settings: S. cerevisiae sgs1 mutant, stronger effect = higher value
Method in brief: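 Yeast mutant strains carrying defined defects in DNA damage repair or cell cycle control were exposed to test compounds. Growth inhibition was scored against vehicle-treated controls.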

[15] = NCI Yeast Anticancer Drug Screen. Data for the mlh1 rad18 strain (AID 175); settings: S. cerevisiae mlh1 rad18 strain growth inhibition, stronger effect = higher value
Method in brief: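 Growth inhibition of the yeast strain was measured after compound exposure and expressed relative to vehicle-treated controls. The strain carries defined defects in DNA damage repair.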

[16] = NCI Yeast Anticancer Drug Screen. Data for the rad18 strain (AID 177); settings: S. cerevisiae rad18 mutant growth inhibition, stronger effect = higher value
Method in brief: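 Yeast carrying a defined DNA damage repair alteration were exposed to compounds. Growth inhibition was expressed relative to vehicle-treated controls.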

[17] = at 5.0 µM (retest, dose inferred, filed as 0.5)
[18] = at 50.0 µM (retest, dose inferred, filed as 5.0)

Measured: growth inhibition

CN(C)CCNc1cccc2sc3ccc(O)cc3c(=O)c12
active: [5]; [18] 90% | [5]; at 50.0 µM 87.8%
inactive: [1]; at 1.2 µM 0% | [1]; at 3.7 µM 1% | [1]; at 11.0 µM 10% | [1]; at 33.0 µM 20% | [1]; at 100.0 µM 43% | [2]; at 1.2 µM 1% | [2]; at 3.7 µM 6% | [2]; at 11.0 µM 3% | [2]; at 33.0 µM 4% | [2]; at 100.0 µM 6% | [3]; at 1.2 µM 2% | [3]; at 3.7 µM 11% | [3]; at 11.0 µM 15% | [3]; at 33.0 µM 26% | [3]; at 100.0 µM 33% | [4]; at 1.2 µM -1% | [4]; at 3.7 µM -5% | [4]; at 11.0 µM -3% | [4]; at 33.0 µM 0% | [4]; at 100.0 µM 6% | [5]; at 1.2 µM 4% | [5]; at 3.7 µM 6% | [5]; [17] 14% | [5]; at 11.0 µM 11% | [5]; at 33.0 µM 31% | [5]; at 100.0 µM 47% | [6]; at 1.2 µM 4% | [6]; at 3.7 µM 5% | [6]; [17] -1% | [6]; at 11.0 µM 8% | [6]; at 33.0 µM 9% | [6]; [18] 17% | [6]; at 50.0 µM 18.5% | [6]; at 100.0 µM 7% | [7]; at 1.2 µM -1% | [7]; at 3.7 µM 1% | [7]; at 11.0 µM 5% | [7]; at 33.0 µM 12% | [7]; at 100.0 µM 19% | [8]; [17] 1% | [8]; [18] 7% | [8]; at 50.0 µM 48.1% | [9]; at 1.2 µM -6% | [9]; at 3.7 µM -11% | [9]; at 11.0 µM -8% | [9]; at 33.0 µM -5% | [9]; at 100.0 µM 4% | [10]; [17] 3% | [10]; [18] 26% | [10]; at 50.0 µM 45.5% | [11]; at 1.2 µM 2% | [11]; at 3.7 µM -4% | [11]; [17] 1% | [11]; at 11.0 µM -1% | [11]; at 33.0 µM -2% | [11]; [18] 8% | [11]; at 50.0 µM 36.2% | [11]; at 100.0 µM -4% | [12]; at 1.2 µM 1% | [12]; at 3.7 µM -2% | [12]; at 11.0 µM 0% | [12]; at 33.0 µM 1% | [12]; at 100.0 µM 4% | [13]; at 1.2 µM 1% | [13]; at 3.7 µM 3% | [13]; at 11.0 µM 4% | [13]; at 33.0 µM 4% | [13]; at 100.0 µM 8% | [14]; at 1.2 µM -1% | [14]; at 3.7 µM -1% | [14]; at 11.0 µM 2% | [14]; at 33.0 µM 3% | [14]; at 100.0 µM 3% | [15]; [17] -3% | [15]; [18] 44% | [15]; at 50.0 µM 66.5% | [16]; at 1.2 µM -2% | [16]; at 3.7 µM -2% | [16]; at 11.0 µM -1% | [16]; at 33.0 µM 1% | [16]; at 100.0 µM 5%

O=C(CNS(=O)(=O)Cc1ccccc1)NNc1ccccc1
active: [5]; at 50.0 µM 75.8% | [8]; [18] 71% | [15]; [17] 71% | [15]; [18] 90% | [16]; at 100.0 µM 83%
inactive: [1]; at 1.2 µM -1% | [1]; at 3.7 µM 2% | [1]; at 11.0 µM 12% | [1]; at 33.0 µM 35% | [1]; at 100.0 µM 44% | [2]; at 1.2 µM -1% | [2]; at 3.7 µM 5% | [2]; at 11.0 µM 4% | [2]; at 33.0 µM 23% | [2]; at 100.0 µM 36% | [3]; at 1.2 µM 2% | [3]; at 3.7 µM 4% | [3]; at 11.0 µM 22% | [3]; at 33.0 µM 43% | [3]; at 100.0 µM 58% | [4]; at 1.2 µM -1% | [4]; at 3.7 µM 12% | [4]; at 11.0 µM 14% | [4]; at 33.0 µM 16% | [4]; at 100.0 µM 16% | [5]; at 1.2 µM 2% | [5]; at 3.7 µM 4% | [5]; [17] 13% | [5]; at 11.0 µM 9% | [5]; at 33.0 µM 17% | [5]; [18] 64% | [5]; at 100.0 µM 24% | [6]; at 1.2 µM -1% | [6]; at 3.7 µM 0% | [6]; [17] -3% | [6]; at 11.0 µM 7% | [6]; at 33.0 µM 14% | [6]; [18] 9% | [6]; at 50.0 µM 62.5% | [6]; at 100.0 µM 16% | [7]; at 1.2 µM 0% | [7]; at 3.7 µM 3% | [7]; at 11.0 µM 6% | [7]; at 33.0 µM 13% | [7]; at 100.0 µM 20% | [8]; [17] 28% | [8]; at 50.0 µM 63.6% | [9]; at 1.2 µM 5% | [9]; at 3.7 µM 5% | [9]; at 11.0 µM 24% | [9]; at 33.0 µM 39% | [9]; at 100.0 µM 39% | [10]; [17] 8% | [10]; [18] 33% | [10]; at 50.0 µM 60% | [11]; at 1.2 µM 1% | [11]; at 3.7 µM 0% | [11]; [17] 5% | [11]; at 11.0 µM 2% | [11]; at 33.0 µM 8% | [11]; [18] 29% | [11]; at 50.0 µM 69.3% | [11]; at 100.0 µM 10% | [12]; at 1.2 µM 1% | [12]; at 3.7 µM 2% | [12]; at 11.0 µM 11% | [12]; at 33.0 µM 30% | [12]; at 100.0 µM 38% | [13]; at 1.2 µM -4% | [13]; at 3.7 µM 0% | [13]; at 11.0 µM 5% | [13]; at 33.0 µM 16% | [13]; at 100.0 µM 24% | [14]; at 1.2 µM -1% | [14]; at 3.7 µM -1% | [14]; at 11.0 µM 8% | [14]; at 33.0 µM 36% | [14]; at 100.0 µM 54% | [15]; at 50.0 µM 40.1% | [16]; at 1.2 µM 4% | [16]; at 3.7 µM 5% | [16]; at 11.0 µM 23% | [16]; at 33.0 µM 63%
